# Experimental data taken from PubChem BioAssay (Tox21).
# Several values for one entry are separate records, joined by “and”; a condition that tells them apart may be missing. Identical values can stand only once. Unmarked numbers belong to inactive results. Inconclusive results are not listed. Where a call stands in place of a potency, no number is given. Activity calls are given as the source filed them. Unless noted, the call rests on the fitted dose curve.
# Columns and labels:
# [1] = qHTS assay to identify small molecule antagonists of the sonic hedgehog signaling (Shh) pathway (AID 1259369); further: nearly all actives have a fitted effect of over 45% in size; further: potency means the concentration at half of the fitted maximal effect
# Summary of the method: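 3T3Gli1-Luc, conditioned-medium-stimulated, 24hr cpd, 37C/5% CO2; Gli1-driven firefly Luc luminescence after 30min RT with luciferase reagent. Cells plated 4hr before cpd.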
# [2] = qHTS assay to identify small molecule agonists of the androgen receptor (AR) signaling pathway in the presence of an antagonist - cell viability counter screen (AID 1259379; active means well fitted curve in the direction sought with a large enough effect in the repeat runs; an effect the other way counts as inactive or inconclusive; further: nearly all actives have a fitted effect of over 25% in size; further: potency means the concentration at half of the fitted maximal effect;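 on activity change, negative = cytotoxicity: MDA-kb2 human breast cancer cells carrying an MMTV luciferase reporter; series mostly up to about 92 µM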)
# Summary of the method: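 Cells: MDA-kb2 (MMTV-luc, AR and GR elements), 3,000/well, 5 hr settle. Added: nilutamide 3.0uM final, then compounds (15 conc.). Incubation: 16 hr, 37C, no CO2. Read-out: CellTiter-Fluor, 1 hr, fluorescence.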
# [3] = qHTS assay to identify small molecule agonists of the estrogen receptor beta (ER-beta) signaling pathway - cell viability counter screen (AID 1259380; active means well fitted curve in the direction sought with a large enough effect in the repeat runs; an effect the other way counts as inactive or inconclusive; further: nearly all actives have a fitted effect of over 30% in size; further: potency means the concentration at half of the fitted maximal effect)
# Summary of the method: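 HEK293T ER-beta-UAS-bla; 2% CS-FBS; 6 hr pre-plate, 16 hr cpd at 37C/5% CO2; LiveBLAzer read first, then CellTiter-Glo 30 min RT, luminescence.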
# [4] = qHTS assay to identify small molecule antagonists of the estrogen receptor beta (ER-beta) signaling pathway - cell viability counter screen (AID 1259382; active means well fitted curve in the direction sought with a large enough effect in the repeat runs; an effect the other way counts as inactive or inconclusive; further: nearly all actives have a fitted effect of over 55% in size; further: potency means the concentration at half of the fitted maximal effect; on activity change, negative = cytotoxicity: series mostly up to about 92 µM)
# Summary of the method: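 Cells: ER-beta-UAS-bla HEK293T, 2,000/well, 2% CS-FBS, 6 hr settle. Cpd + E2 (1nM final), 16 hr, 37C/5% CO2. Bla FRET substrate 2 hr RT, then CellTiter-Glo 30 min RT, luminescence.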
# [5] = target: Androgen receptor (Homo sapiens) (UniProt P10275); experiment: qHTS assay to identify small molecule agonists of the androgen receptor (AR) signaling pathway in the presence of an antagonist (AID 1259381); further: nearly all actives have a fitted effect of over 15% in size
# Summary of the method: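 MDA-kb2 cells, 3,000/well, rested 5hr at 37C/0% CO2 → nilutamide 3.0uM final or buffer → compounds, 15 conc. → 16hr at 37C → ONE-Glo, 30min RT → luminescence.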
# [6] = qHTS assay to identify small molecule agonists or antagonists of the thyroid stimulating hormone receptor (TSHR) signaling pathway - wild type cell line counter screen (AID 1259384)
# Summary of the method: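 Wild-type Hek293 cells, 800/well, 18 h at 37C, then compound with Ro20-1724 for 30 min RT. cAMP by HTRF (cAMP-d2/anti-cAMP cryptate), 1 h RT, fluorescence read. 15 concentrations, triplicates.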
# [7] = target: Thyrotropin receptor (Homo sapiens) (UniProt P16473); experiment: qHTS assay to identify small molecule antagonists of the thyroid stimulating hormone receptor (TSHR) signaling pathway (AID 1259385); further: nearly all actives have a fitted effect of over 20% in size; further: potency means the concentration at half of the fitted maximal effect
# Summary of the method: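 TSHR-HEK293 cells (800/well) plated 18 h, then compounds with Ro20-1724 and TSH at 1.5 ng/mL final, 30 min at room temperature. cAMP quantified by HTRF (cAMP-d2/anti-cAMP-cryptate, 1 h); 15 concentrations in triplicate.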
# [8] = target: Estrogen receptor (Homo sapiens) (UniProt P03372); experiment: qHTS assay to identify small molecule agonists of the estrogen receptor alpha (ER-alpha) signaling pathway in the presence of an antagonist (AID 1259383); further: top concentration of the series differs between compounds; nearly all actives have a fitted effect of over 15% in size
# Summary of the method: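 VM7Luc4E2, endog. ER-alpha + 4×ERE-luc; charcoal-stripped FBS, phenol red-free, 5 d; 24hr plating; +10.0nM ICI-182,780 (final); cpds 15 conc, 22hr, 37C/5% CO2; ONE-Glo luminescence.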
# [9] = target: Estrogen receptor beta (Homo sapiens) (UniProt Q92731); experiment: qHTS assay to identify small molecule agonists of the estrogen receptor beta (ER-beta) signaling pathway (AID 1259377; active means well fitted activation curve with a large enough effect in the signal ratio in the repeat runs, not every such curve was filed as active; the % refers to the signal ratio)
# Summary of the method: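 Reporter cells (HEK293T, ER-beta-UAS-bla) receive compounds or DMSO after a 6 hr pre-incubation. They then incubate 16 hr at 37C/5% CO2, and fluorescence from LiveBLAzer B/G substrate is measured after 2 hours at room temperature.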
# [10] = target: Estrogen receptor beta (Homo sapiens) (UniProt Q92731); experiment: qHTS assay to identify small molecule antagonists of the estrogen receptor beta (ER-beta) signaling pathway (AID 1259378; active means well fitted inhibition curve with a large enough effect in the signal ratio in the repeat runs, not every such curve was filed as active; the % refers to the signal ratio; further: potency means the concentration at half of the fitted maximal effect)
# Summary of the method: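 ER-beta-UAS-bla HEK293T cells in 2% charcoal-stripped FBS medium treated with compound plus 1nM final 17-beta-estradiol for 16 hr at 37C. Beta-lactamase reporter read by FRET substrate fluorescence after 2 hours at room temperature.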
# Thyrotropin receptor (Homo sapiens), sequence (P16473 whole entry, looked up): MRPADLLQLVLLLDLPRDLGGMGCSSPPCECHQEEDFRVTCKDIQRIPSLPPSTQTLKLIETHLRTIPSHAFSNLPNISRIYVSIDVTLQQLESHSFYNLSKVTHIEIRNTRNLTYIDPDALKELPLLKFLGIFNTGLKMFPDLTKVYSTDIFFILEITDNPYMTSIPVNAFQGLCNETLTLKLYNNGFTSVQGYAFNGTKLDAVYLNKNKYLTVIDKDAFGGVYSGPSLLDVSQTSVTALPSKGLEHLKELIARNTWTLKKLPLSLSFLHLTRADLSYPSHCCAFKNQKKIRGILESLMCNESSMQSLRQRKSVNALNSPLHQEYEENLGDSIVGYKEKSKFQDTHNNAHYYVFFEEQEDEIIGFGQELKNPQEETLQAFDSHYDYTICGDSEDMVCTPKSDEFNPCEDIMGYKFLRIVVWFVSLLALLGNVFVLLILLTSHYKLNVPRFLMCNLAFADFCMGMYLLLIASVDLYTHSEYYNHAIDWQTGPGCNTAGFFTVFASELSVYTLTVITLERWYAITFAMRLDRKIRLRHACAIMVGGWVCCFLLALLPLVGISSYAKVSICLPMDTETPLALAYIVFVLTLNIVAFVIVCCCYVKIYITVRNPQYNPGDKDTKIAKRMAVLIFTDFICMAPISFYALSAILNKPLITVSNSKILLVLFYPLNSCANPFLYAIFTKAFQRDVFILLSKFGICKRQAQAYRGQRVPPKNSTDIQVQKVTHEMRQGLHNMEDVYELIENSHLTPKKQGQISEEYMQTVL
# Estrogen receptor beta (Homo sapiens), sequence (Q92731 whole entry, looked up): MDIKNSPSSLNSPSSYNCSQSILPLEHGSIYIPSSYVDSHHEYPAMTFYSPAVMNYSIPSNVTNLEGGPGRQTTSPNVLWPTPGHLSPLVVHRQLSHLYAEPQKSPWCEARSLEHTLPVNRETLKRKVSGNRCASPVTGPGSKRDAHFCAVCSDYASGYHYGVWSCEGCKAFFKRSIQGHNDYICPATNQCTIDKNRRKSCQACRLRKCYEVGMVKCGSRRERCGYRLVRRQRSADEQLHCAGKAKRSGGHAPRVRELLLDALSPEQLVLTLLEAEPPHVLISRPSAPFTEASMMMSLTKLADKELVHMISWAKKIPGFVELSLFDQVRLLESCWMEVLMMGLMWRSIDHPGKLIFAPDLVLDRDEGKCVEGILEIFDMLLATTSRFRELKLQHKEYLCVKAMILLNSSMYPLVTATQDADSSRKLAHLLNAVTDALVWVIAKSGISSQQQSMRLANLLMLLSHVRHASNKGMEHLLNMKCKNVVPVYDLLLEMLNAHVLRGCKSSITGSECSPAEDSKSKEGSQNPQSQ
# Estrogen receptor (Homo sapiens), sequence (P03372 whole entry, looked up): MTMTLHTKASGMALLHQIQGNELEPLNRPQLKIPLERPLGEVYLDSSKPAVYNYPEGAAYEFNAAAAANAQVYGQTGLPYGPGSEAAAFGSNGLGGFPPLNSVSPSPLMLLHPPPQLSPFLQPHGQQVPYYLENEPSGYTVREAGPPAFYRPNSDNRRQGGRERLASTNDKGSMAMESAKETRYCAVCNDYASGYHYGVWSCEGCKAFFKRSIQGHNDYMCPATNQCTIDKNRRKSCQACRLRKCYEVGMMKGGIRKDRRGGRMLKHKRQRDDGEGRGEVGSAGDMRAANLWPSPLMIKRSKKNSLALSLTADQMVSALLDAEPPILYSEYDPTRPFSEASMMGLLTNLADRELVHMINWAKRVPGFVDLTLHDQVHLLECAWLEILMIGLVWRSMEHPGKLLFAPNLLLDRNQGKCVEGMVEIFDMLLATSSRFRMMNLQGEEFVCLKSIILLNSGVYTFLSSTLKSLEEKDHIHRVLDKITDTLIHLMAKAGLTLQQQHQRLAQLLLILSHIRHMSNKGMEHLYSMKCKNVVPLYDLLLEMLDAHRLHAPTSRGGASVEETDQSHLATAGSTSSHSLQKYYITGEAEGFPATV
# Androgen receptor (Homo sapiens), sequence (P10275 whole entry, looked up): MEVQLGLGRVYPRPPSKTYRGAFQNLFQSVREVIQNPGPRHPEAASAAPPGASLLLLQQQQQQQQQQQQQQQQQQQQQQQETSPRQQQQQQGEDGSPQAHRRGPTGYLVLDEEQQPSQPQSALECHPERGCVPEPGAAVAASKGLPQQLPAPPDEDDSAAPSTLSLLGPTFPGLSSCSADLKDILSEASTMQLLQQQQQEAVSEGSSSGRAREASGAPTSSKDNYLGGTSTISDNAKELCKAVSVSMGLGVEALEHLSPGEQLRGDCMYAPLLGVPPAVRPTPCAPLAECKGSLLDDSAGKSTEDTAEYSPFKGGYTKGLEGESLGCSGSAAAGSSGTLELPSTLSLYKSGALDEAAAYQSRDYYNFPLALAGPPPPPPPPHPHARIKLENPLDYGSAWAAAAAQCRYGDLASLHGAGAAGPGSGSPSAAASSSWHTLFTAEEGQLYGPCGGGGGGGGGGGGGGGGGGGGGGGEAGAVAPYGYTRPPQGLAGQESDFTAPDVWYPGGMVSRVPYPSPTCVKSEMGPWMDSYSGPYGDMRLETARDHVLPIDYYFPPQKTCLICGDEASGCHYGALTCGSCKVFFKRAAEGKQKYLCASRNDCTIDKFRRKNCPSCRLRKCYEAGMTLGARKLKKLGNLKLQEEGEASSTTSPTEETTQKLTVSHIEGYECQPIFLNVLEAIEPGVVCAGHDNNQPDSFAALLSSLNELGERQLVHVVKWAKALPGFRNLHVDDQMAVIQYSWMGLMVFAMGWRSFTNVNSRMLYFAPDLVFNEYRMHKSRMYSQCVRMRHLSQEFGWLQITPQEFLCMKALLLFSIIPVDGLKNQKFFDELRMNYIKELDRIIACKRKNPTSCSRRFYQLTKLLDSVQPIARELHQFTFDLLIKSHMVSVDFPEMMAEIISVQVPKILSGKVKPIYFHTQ
smiles,measurement,setting,value
CC(=O)[O-].CC(=O)[O-].CC(=O)[O-].[Sb+3],"activity change, negative = inhibition",[1],2.99% [at 3.27 µM]
same,"activity change, negative = cytotoxicity",[2],3.2% [at 3.27 µM]
same,"activity change, negative = cytotoxicity",[3],2.42% [at 3.32 µM]
same,"activity change, negative = cytotoxicity",[4],-1.85% [at 3.27 µM]
O=C(CCCCl)c1ccc(F)cc1,Potency,[1],inactive
same,Potency,[2],inactive
same,Potency,[3],inactive
same,Potency,[5],inactive
same,Potency,[4],inactive
same,Potency,[6],inactive
same,Potency,[7],inactive
Cc1nn(-c2cc(NS(C)(=O)=O)c(Cl)cc2Cl)c(=O)n1C(F)F,Potency,[1],inactive
same,Potency,[2],inactive
same,Potency,[3],inactive
same,Potency,[5],inactive
same,Potency,[7],inactive
C1=CCC=C1,Potency,[1],inactive
same,Potency,[2],inactive
same,Potency,[3],inactive
same,Potency,[4],inactive
O=C(O)[C@H](O)[C@@H](O)C(=O)O,Potency,[1],inactive
same,Potency,[2],inactive
same,Potency,[3],inactive
same,Potency,[4],inactive
C=CC(=O)[O][Sn]([CH2]CCC)([CH2]CCC)[CH2]CCC,Potency,[1],0.486 µM (active)
same,Potency,[2],4.33 µM (active)
same,Potency,[3],2.43 µM (active)
same,Potency,[5],inactive
same,Potency,[4],3.06 µM (active)
same,Potency,[7],13.7 µM (active)
N#CC(C#N)=NNc1cccc(Cl)c1,Potency,[1],1.09 µM (active)
same,Potency,[2],1.93 µM (active)
same,Potency,[3],15.4 µM (active)
same,Potency,[5],inactive
same,Potency,[8],inactive
same,Potency,[6],inactive
same,Potency,[7],inactive
CCCCC(CC)COC(=O)OOC(C)(C)C (stereo not drawn),Potency,[1],inactive
same,Potency,[2],inactive
same,Potency,[3],inactive
same,Potency,[4],inactive
CC(Cc1ccc(O)cc1)NCC(O)c1cc(O)cc(O)c1 (stereo not drawn),Potency,[1],inactive
same,Potency,[2],inactive
same,Potency,[3],inactive
same,Potency,[4],inactive
same,Potency,[8],inactive
same,Potency,[7],inactive
C=C(C)C(=O)[O][Sn]([CH2]CCC)([CH2]CCC)[CH2]CCC,Potency,[1],0.217 µM (active)
same,Potency,[2],1.72 µM (active)
same,Potency,[3],1.37 µM (active)
same,Potency,[4],1.54 µM (active)
same,Potency,[6],inactive
same,Potency,[7],12.2 µM (active)
[F][Sn]([c]1ccccc1)([c]1ccccc1)[c]1ccccc1,Potency,[1],0.0486 µM (active)
same,Potency,[2],4.33 µM (active)
same,Potency,[3],1.22 µM (active)
same,Potency,[4],1.22 µM (active)
same,Potency,[6],inactive
same,Potency,[7],15.4 µM (active)
O=S1(=O)OCC2C(CO1)C1(Cl)C(Cl)=C(Cl)C2(Cl)C1(Cl)Cl (stereo not drawn),Potency,[1],inactive
same,Potency,[4],inactive
COC(=O)C(C)N(C(=O)c1ccco1)c1c(C)cccc1C (stereo not drawn),Potency,[9],inactive
same,Potency,[10],inactive
same,Potency,[2],inactive
same,Potency,[3],inactive
same,Potency,[4],inactive
same,Potency,[8],inactive
same,Potency,[7],inactive
CCOP(=S)(OCC)SC(CCl)N1C(=O)c2ccccc2C1=O (stereo not drawn),Potency,[9],inactive
same,Potency,[10],30.6 µM (active)
same,Potency,[2],inactive
same,Potency,[3],inactive
same,Potency,[5],inactive
same,Potency,[4],inactive
same,Potency,[6],inactive
ClC1(Cl)C2(Cl)C3(Cl)C4(Cl)C(Cl)(Cl)C5(Cl)C3(Cl)C1(Cl)C5(Cl)C24Cl (stereo not drawn),Potency,[1],inactive
same,Potency,[2],inactive
same,Potency,[5],inactive
same,Potency,[4],inactive
same,Potency,[8],inactive
same,Potency,[6],inactive
same,Potency,[7],inactive
CN=C=O,Potency,[1],inactive
same,Potency,[2],inactive
same,Potency,[3],inactive
same,Potency,[4],inactive
same,Potency,[6],inactive
same,Potency,[7],inactive
CN1CCc2cc(Cl)c(O)cc2[C@H]2c3ccccc3CC[C@@H]21,Potency,[1],inactive
same,Potency,[3],15 µM (active)
same,Potency,[4],inactive
same,Potency,[8],inactive
same,Potency,[7],inactive
CCOC(=O)CCN(SN(C)C(=O)Oc1cccc2c1OC(C)(C)C2)C(C)C,Potency,[1],54.5 µM (active)
same,Potency,[2],inactive
same,Potency,[3],inactive
same,Potency,[4],inactive
same,Potency,[7],inactive
c1csc(-c2ccc(-c3cccs3)s2)c1,Potency,[1],inactive
same,Potency,[2],inactive
same,Potency,[3],inactive
same,Potency,[4],inactive
same,Potency,[6],inactive
same,Potency,[7],inactive
Clc1c(Cl)c(Cl)c(Cl)c(Cl)c1Cl,"activity change, negative = inhibition",[1],3.84% [at 8.39 µM]
same,"activity change, negative = cytotoxicity",[2],1.03% [at 8.39 µM]
same,"activity change, negative = cytotoxicity",[3],0.531% [at 8.39 µM]
same,"activity change, negative = inhibition",[7],2.16% [at 8.39 µM]
CCN(CC)C(=O)N[C@@H]1C=C2c3cccc4[nH]cc(c34)C[C@@H]2N(C)C1,Potency,[1],inactive
same,Potency,[2],inactive
same,Potency,[3],inactive
same,Potency,[4],inactive
same,Potency,[6],inactive
same,Potency,[7],inactive
c1ccc2c(c1)cc1ccc3cccc4ccc2c1c34,Potency,[1],inactive
same,Potency,[3],inactive
same,Potency,[4],inactive
same,Potency,[6],inactive
same,Potency,[7],inactive
C=CCBr,Potency,[1],inactive
same,Potency,[2],inactive
same,Potency,[3],inactive
same,Potency,[4],inactive
same,Potency,[7],inactive
CCCCON=O,Potency,[1],inactive
same,Potency,[2],inactive
same,Potency,[3],inactive
same,Potency,[4],inactive
same,Potency,[6],inactive
same,Potency,[7],inactive
CCOP(=O)(Sc1ccccc1)Sc1ccccc1,Potency,[1],inactive
same,Potency,[2],inactive
same,Potency,[4],inactive
same,Potency,[8],inactive
same,Potency,[6],inactive
same,Potency,[7],inactive
Clc1ccc(C(c2ccc(Cl)cc2)C(Cl)Cl)cc1,Potency,[1],34.4 µM (active)
same,Potency,[2],inactive
same,Potency,[3],54.5 µM (active)
same,Potency,[8],inactive
same,Potency,[6],inactive
same,Potency,[7],62.1 µM (active) and 61.1 µM (active)
CN(C)CCc1c[nH]c2ccccc12,Potency,[1],inactive
same,Potency,[2],inactive
same,Potency,[3],inactive
same,Potency,[4],inactive
same,Potency,[6],inactive
same,Potency,[7],inactive
